Data from PubChem BioAssay (NCATS).
Where “and” joins values, the source holds several entries; their conditions need not be identical. Equal entries are not always repeated. Records with an inconclusive call do not appear. Calls of active or inactive are those of the source. Unless noted, calls come from the whole dose curve; as a rule, active = well fitted curve in the direction sought with a large enough effect; inconclusive = small, poorly fitted or top-dose-only effect, or another doubt; inactive = no such curve, though single readings can be large; an effect the other way counts as inactive or inconclusive.

Key:
[1] = Confirmation and Secondary Assay for Modulators of Hemoglobin Beta Chain Splicing at IVS2 654 locus (AID 910);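 note: HeLa cells stably carrying EGFP split by mutant beta-globin IVS2-654 intron; per-well total GFP intensity by laser scanning cytometry after 2-day treatment; % of control where 0% means no effect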
Outline: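 Readout: per-well total peak green fluorescence (488 nm ex, 500–520 nm em) from objects 5–250 µm, reflecting correct splicing of an EGFP-654 reporter. Compounds were applied for 2 days at 37 °C to overnight-plated HeLa EGFP-654 cells; controls were DMSO and 500 nM IVS2-654 PNA.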

[2] = Confirmation and Secondary Assay for Modulators of Hemoglobin Beta Chain Splicing at IVS2 705 locus (AID 930);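 note: HeLa cells stably expressing the EGFP-705 splicing reporter; % of control where 0% means no effect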
Outline: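 Restored EGFP fluorescence after 2-day compound exposure reports splicing correction in IVS2-705 EGFP reporter HeLa cells; positive control was 500 nM splice-blocking PNA oligo. Signal measured as well total peak GFP intensity (488 nm excitation).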

[3] = target: Ubiquitin carboxyl-terminal hydrolase 1 (Homo sapiens) (UniProt O94782); experiment: Inhibitors of USP1/UAF1: Pilot qHTS (AID 504865);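 note: rhodamine fluorescence freed from ubiquitin-rhodamine substrate followed over time; top concentration of the series differs between compounds; % is set by controls: 0 for no effect and ±100 for the full control effect; nearly all actives have a fitted effect of over 35% in size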
Outline: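 Enzyme-free wells gave the negative control, while test wells held 1nM USP1/UAF1 preincubated with compound for 15 min at room temperature. Ub-Rho at 150nM final started the reaction, and fluorescence at 480/540 nm was recorded kinetically.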

[4] = system: Zika virus NS2B-NS3 protease; experiment: Primary screen GU AMC qHTS for Zika virus inhibitors (AID 1347154);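 note: 0% = no-inhibitor control and -100% = no-enzyme control; nearly all actives have a fitted effect of over 70% in size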
Outline: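 Fluorogenic AMC-substrate cleavage by noncovalent NS2B-NS3 protease complex (25 nM, pH 8.0 Tris buffer with Tween 20) followed for 15 minutes at room temperature (~20% conversion). Percent inhibition from ex340/em450 signal change, fitted by 4-parameter Hill equation.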

[5] = target: Cytochrome P450 2D6 (Homo sapiens) (UniProt P10635); experiment: Cytochrome P450 family 2 subfamily D member 6 (CYP2D6) small molecule antagonists: luciferase biochemical (cell-free) qHTS assay (AID 1645840; active = well fitted curve in the direction sought with a large enough effect in the repeat runs; an effect the other way counts as inactive or inconclusive; note: % is set by controls: 0 for no effect and ±100 for the full control effect; nearly all actives have a fitted effect of over 55% in size)
Outline: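 P450-Glo CYP2D6 system: proluciferin substrate converted by enzyme to luciferin, read by luminescence proportional to activity. Enzyme-substrate mix with compound 10 min at room temperature, then NADPH regeneration 1 h before detection reagent.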

[6] = target: Cytochrome P450 3A4 (Homo sapiens) (UniProt P08684); experiment: Cytochrome P450 family 3 subfamily A member 4 (CYP3A4) small molecule antagonists: luciferase qHTS assay (AID 1645841; active = well fitted curve in the direction sought with a large enough effect in the repeat runs; an effect the other way counts as inactive or inconclusive; note: nearly all actives have a fitted effect of over 45% in size)
Outline: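 Luminescent CYP3A4 activity readout: compounds plus enzyme-substrate mix 10 min at room temperature, reaction started with NADPH regenerating system for 1 h, stopped with detection reagent, read after 20 min. Ketoconazole served as control.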

[7] = NCATS anti-infectives library activity on HEK293 viability as a counter-qHTS vs the C. elegans viability qHTS (AID 1745854);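 note: HEK293 cells exposed to compounds for 24 hr before the viability read; % is set by controls: 0 for no effect and ±100 for the full control effect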
Outline: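 Compound titrations (final up to 41.7 uM) were incubated with HEK293 cells for 24 hr at 37C under 5% CO2. Viable cells were quantified with CellTiter-Glo after 10 min at ambient temperature.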

[8] = Stat Signaling Pathway (AID 446; active = well fitted curve in either direction with a large enough effect, not every such curve was filed as active;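 note: ME-180 cervical cancer cells given 40 pM IL-6 alongside compound; SIE-controlled beta-lactamase reporter measured as 460/530 nm FRET emission ratio; % is set by controls: 0 for no effect and ±100 for the full control effect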); conditions: ME-180 (cervical carcinoma) SIE beta-lactamase reporter, IL-6 stimulated, 5 h
Outline: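 FRET read-out (405 nm excitation, 460/530 nm emission) of a beta-lactamase reporter under a STAT-inducible element in ME-180 cervical carcinoma cells. Cells with compound receive 40 pM IL-6 for 5 h. Values are normalised to AC90 stimulation and AC90 JAK-inhibitor controls.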

[9] = target: Glucocorticoid receptor (Homo sapiens) (UniProt P04150); experiment: GR-GFP Redistribution (AID 450;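 active = compounds whose dose series gives a full or clear partial fitted curve of increased nuclear translocation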; note: potency is the fitted concentration of half-maximal effect); conditions: U2OS GR-GFP nuclear translocation, laser cytometry, 2 h
[10] = target: Glucocorticoid receptor (Homo sapiens) (UniProt P04150); experiment: GR-EFC Redistribution (AID 451; calls by dose curve; note: potency is the fitted concentration of half-maximal effect); conditions: CHO-K1 GR-EFC translocation, beta-gal luminescence, 2 h
Outline: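 Translocation of GR-ED fusion to nuclear EA restores b-gal, read by luminescence after 1 h room-temperature detection. Engineered CHO-K1 biosensor cells, 1,000/well, exposed 2 h at 37 C to titrations up to 46 uM final.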

[11] = target: Mitogen-activated protein kinase 10 (Mus musculus) (UniProt Q61831); experiment: JNK3 AlphaScreen Assay (AID 530; active = well fitted curve in either direction with a large enough effect, not every such curve was filed as active;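 note: kinase came from lysate of stimulated human HepG2 cells; signal reports phosphorylation of biotinylated GST-cJun 1-79 at Ser73 with 10 µM ATP; % is set by controls: 0 for no effect and ±100 for the full control effect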)
Outline: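 Kinase buffer: 20 mM Tris-HCl pH 7.6, 10 mM MgCl2, 1 mM DTT, 0.1 mM Na3VO4, 0.01% Tween-20; ATP 10 uM. Substrate biotin-GST-cJun(1-79), enzyme from activated HepG2 lysates. Detection by Ser73 phospho-antibody AlphaScreen.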

[12] = target: 3',5'-cyclic-AMP phosphodiesterase 4B (Homo sapiens) (UniProt Q07343); experiment: qHTS Assay for Inhibitors of PDE-IV (AID 607; active = well fitted activation curve with a large enough effect in the main read-out, with a control signal flat, not every such curve was filed as active; note: % of control where 0% means no effect)
Outline: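 Cell-based read-out of cAMP via a modified cyclic nucleotide-gated channel and membrane potential dye (535/590 nm) in HEK293 cells expressing PDE4 endogenously. Compounds tested up to 22.9 uM final; 100 uM RO 20-1724 reference.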

[13] = target: Guanine nucleotide-binding protein G(i) subunit alpha-1 (Homo sapiens) (UniProt P63096); experiment: qHTS Assay for Inhibitors of RGS12 GoLoco Motif Activity (Green Fluorophore) (AID 879);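 note: 0% = labeled peptide with Gαi1 and full inhibition = labeled peptide alone without protein; negative values mean loss of peptide binding seen as reduced polarization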
Outline: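 A drop in FITC polarization marked displacement of the FITC-tagged RGS12 GoLoco peptide (10 nM) from Gαi1 (50 nM). Compounds were incubated 10 min at room temperature in Tris pH 7.5 buffer containing 150 mM NaCl, 0.1 mM GDP and 0.05% NP40; unlabeled peptide titration served as control.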

[14] = target: Cytochrome P450 3A4 (Homo sapiens) (UniProt P08684); experiment: qHTS Assay for Inhibitors and Substrates of Cytochrome P450 3A4 (AID 884); note: % is set by controls: 0 for no effect and ±100 for the full control effect; nearly all actives have a fitted effect of over 50% in size
Outline: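 Luminescent readout of luciferin produced by CYP3A4 (20 nM) dealkylation of Luciferin-PPXE, 25 uM (its KM). NADPH-driven reaction ran 60 min at RT after 10 min compound preincubation; data scaled to 57 uM ketoconazole as 100% inhibition.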

[15] = qHTS Assay for Identification of Small Molecule Agonists for Thrombopoietin (TPO) Signaling Pathway (AID 917); note: % is set by controls: 0 for no effect and ±100 for the full control effect
Outline: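 Human TPO receptor–transfected Ba/F3 cells (murine, IL-3-dependent) in IL-3-deficient medium; compounds plus TPO at EC50, 26 pM final; 24 hrs, 37 C; GpIIb-luciferase luminescence after 10 min RT detection.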

[16] = target: Pyruvate kinase PKM (Homo sapiens) (UniProt P14618); experiment: qHTS Assay for Activators of Human Muscle Pyruvate Kinase (AID 954; active = well fitted curve in the direction sought with a large enough effect, not every such curve was filed as active;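 note: 0% = uninhibited enzyme and -100% = no enzyme or full thiadiazolimine inhibition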)
Outline: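 ATP production by PKM2 detected via luciferase luminescence after 1 h room-temperature reaction (0.1 nM enzyme, PEP at Km 0.5 mM, ADP 0.1 mM, pH 7.2 imidazole buffer). Inhibition scaled to no-enzyme control; activation referenced to 0.3 nM enzyme wells.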

[17] = target: Alpha-galactosidase A (Homo sapiens) (UniProt P06280); experiment: Counterscreen for Glucocerebrosidase Inhibitors: qHTS Assay for Human alpha-Galactosidase at pH 4.5 (AID 992); note: 0% is about no effect
Outline: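 Fluorogenic 1536-well qHTS at pH 4.5 (citrate, Tween-20): 2 nM enzyme, 80 uM 4-MU-alpha-galactoside, 20 min room temperature, NaOH/glycine stop. Titration 0.7 nM to 77 uM, data normalized to no-enzyme and full-activity controls, Hill-fitted AC50.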

[18] = target: alpha-glucosidase (Oryza sativa, rice) (UniProt Q653V4); experiment: Counterscreen for Glucocerebrosidase Inhibitors: qHTS Assay for Rice alpha-Glucosidase at pH 5.0 (AID 997);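 note: 0% = full activity with enzyme and -100% = basal without enzyme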
Outline: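 Endpoint fluorogenic assay at pH 5.0: compounds (0.7 nM to 77 uM) titrated against 4 nM rice enzyme and 400 uM 4-MU-alpha-glucoside for 20 min at room temperature; NaOH/glycine stop, read ex 365/em 440 nm, Hill-fitted AC50.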

[19] = qHTS Assay for Lipid Storage Modulators (AID 1519; calls by dose curve); conditions: Drosophila S3 cells, BODIPY lipid droplet/cell ratio, laser cytometry, cells loaded with oleic acid
Outline: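 Cells seeded at 5,000 per well were treated with compounds over a concentration series and loaded with oleic acid (400 uM, as added). Lipid droplet fluorescence (488 nm excitation, 500-530 nm channel) was read by laser-scanning cytometry and normalized to 20 uM Triacsin C.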

[20] = target: DNA dC->dU-editing enzyme APOBEC-3G (Homo sapiens) (UniProt Q9HC16); experiment: qHTS for inhibitors of Vif-A3G interactions: Validation (AID 588379); note: 0% is about no effect
Outline: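 Yellow fluorescence (Ex 488, Em 500-530) of Vif-coexpressing HeLa A3G-eYFP cells, scanned by Acumen cytometer, reports blocked A3G degradation. Cells plated at 700/well overnight at 37 deg C before compound addition, then a further overnight compound incubation at 37 deg C.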

[21] = Primary qHTS for small molecule stabilizers of the endoplasmic reticulum resident proteome: Secreted ER Calcium Modulated Protein (SERCaMP) assay (AID 1508630); note: % is set by controls: 0 for no effect and ±100 for the full control effect
Outline: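 The SH-SY5Y reporter protocol was run at 3 concentrations up to 38.3 uM (primary) or 11 concentrations (follow-up): 16 h compound, 100 nM thapsigargin for 4 h, then extracellular luciferase luminescence.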

[22] = qHTS for Inhibitors of the vitamin D receptor (VDR): Hit Validation using a Texas Red Assay (AID 602201); conditions: VDR coregulator binding, Texas Red fluorescence polarization; agonist-bound VDR ligand-binding domain; note: potency is the fitted concentration of half-maximal effect
Outline: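 After a 2-hour room-temperature incubation, polarization of Texas-Red emission was read (Ex 595 nm/Em 615 nm). Final mix contained 7 nM Texas Red, 1.5 uM VDR-LBD and LG19078.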

Glucocorticoid receptor (Homo sapiens), sequence (P04150 whole entry, looked up, the tested form may be a part): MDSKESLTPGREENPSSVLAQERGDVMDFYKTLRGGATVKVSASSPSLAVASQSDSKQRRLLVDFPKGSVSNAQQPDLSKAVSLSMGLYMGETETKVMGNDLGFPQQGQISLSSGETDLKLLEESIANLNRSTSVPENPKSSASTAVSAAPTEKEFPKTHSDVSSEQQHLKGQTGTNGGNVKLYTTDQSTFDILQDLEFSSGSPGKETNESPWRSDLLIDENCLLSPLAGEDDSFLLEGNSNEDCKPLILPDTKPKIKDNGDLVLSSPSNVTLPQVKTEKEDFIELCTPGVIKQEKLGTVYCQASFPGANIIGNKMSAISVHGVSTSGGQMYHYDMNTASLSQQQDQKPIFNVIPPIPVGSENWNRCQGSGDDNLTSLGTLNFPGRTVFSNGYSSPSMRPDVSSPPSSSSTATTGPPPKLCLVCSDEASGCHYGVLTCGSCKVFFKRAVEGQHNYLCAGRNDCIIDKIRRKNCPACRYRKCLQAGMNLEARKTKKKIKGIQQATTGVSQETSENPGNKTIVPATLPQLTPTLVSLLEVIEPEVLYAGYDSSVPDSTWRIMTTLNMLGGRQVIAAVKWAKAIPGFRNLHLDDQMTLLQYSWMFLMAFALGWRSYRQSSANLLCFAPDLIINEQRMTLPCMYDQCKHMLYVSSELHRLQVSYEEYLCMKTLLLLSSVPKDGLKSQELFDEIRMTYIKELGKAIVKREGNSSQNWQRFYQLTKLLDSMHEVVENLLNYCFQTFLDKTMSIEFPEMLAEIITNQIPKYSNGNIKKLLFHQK
Cytochrome P450 3A4 (Homo sapiens), sequence (P08684 whole entry, looked up): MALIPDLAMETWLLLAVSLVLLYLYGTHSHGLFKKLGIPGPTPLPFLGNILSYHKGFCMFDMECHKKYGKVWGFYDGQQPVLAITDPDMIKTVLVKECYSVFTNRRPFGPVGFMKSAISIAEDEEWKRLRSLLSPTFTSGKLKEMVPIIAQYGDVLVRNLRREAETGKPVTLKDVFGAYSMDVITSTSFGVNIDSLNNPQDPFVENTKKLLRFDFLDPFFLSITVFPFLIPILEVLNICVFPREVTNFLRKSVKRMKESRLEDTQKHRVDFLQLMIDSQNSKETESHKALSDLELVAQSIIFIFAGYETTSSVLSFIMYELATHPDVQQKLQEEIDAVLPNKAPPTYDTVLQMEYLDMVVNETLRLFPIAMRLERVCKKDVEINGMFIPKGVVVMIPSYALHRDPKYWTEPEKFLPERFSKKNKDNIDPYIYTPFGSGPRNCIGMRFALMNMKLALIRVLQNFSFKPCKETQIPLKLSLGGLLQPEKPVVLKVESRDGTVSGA
3',5'-cyclic-AMP phosphodiesterase 4B (Homo sapiens), sequence (Q07343 whole entry, looked up): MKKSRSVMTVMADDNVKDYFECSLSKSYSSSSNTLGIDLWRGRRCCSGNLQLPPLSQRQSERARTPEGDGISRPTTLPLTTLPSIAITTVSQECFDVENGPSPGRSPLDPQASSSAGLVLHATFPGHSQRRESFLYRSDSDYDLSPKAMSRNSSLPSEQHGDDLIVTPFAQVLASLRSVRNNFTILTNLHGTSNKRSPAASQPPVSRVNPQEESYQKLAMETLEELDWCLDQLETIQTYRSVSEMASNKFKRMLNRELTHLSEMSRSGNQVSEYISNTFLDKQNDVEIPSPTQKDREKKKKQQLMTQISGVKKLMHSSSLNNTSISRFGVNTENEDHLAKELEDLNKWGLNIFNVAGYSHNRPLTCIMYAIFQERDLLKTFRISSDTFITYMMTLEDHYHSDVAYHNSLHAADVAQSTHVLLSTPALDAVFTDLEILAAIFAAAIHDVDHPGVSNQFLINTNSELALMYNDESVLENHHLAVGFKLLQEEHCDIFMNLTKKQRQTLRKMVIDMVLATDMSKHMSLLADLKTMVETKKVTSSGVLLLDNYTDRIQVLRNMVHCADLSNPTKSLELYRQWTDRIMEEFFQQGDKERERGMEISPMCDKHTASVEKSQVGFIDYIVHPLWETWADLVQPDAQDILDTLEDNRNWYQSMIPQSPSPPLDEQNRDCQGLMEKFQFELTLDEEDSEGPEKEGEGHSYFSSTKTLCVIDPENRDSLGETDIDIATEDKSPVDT
Ubiquitin carboxyl-terminal hydrolase 1 (Homo sapiens), sequence (O94782 whole entry, looked up): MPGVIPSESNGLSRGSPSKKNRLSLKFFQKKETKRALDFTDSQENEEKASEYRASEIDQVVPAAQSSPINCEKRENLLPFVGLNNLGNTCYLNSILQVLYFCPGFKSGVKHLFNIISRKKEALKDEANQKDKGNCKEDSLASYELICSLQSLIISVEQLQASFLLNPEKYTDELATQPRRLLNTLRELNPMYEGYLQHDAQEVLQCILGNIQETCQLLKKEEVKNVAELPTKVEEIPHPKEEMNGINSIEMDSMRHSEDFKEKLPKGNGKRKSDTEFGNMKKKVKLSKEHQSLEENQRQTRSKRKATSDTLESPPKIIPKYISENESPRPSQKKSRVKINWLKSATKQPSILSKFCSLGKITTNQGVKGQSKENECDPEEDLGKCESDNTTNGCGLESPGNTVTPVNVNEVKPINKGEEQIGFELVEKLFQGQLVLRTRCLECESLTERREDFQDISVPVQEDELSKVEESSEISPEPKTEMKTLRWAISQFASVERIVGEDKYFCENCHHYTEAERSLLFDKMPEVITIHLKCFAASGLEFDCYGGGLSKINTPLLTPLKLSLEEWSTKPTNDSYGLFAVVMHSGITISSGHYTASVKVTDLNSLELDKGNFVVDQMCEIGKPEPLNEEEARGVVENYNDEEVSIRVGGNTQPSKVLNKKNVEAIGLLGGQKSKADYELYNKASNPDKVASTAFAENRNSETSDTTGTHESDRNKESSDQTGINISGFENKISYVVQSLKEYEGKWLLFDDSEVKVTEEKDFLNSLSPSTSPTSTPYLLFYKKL
Alpha-galactosidase A (Homo sapiens), sequence (P06280 whole entry, looked up): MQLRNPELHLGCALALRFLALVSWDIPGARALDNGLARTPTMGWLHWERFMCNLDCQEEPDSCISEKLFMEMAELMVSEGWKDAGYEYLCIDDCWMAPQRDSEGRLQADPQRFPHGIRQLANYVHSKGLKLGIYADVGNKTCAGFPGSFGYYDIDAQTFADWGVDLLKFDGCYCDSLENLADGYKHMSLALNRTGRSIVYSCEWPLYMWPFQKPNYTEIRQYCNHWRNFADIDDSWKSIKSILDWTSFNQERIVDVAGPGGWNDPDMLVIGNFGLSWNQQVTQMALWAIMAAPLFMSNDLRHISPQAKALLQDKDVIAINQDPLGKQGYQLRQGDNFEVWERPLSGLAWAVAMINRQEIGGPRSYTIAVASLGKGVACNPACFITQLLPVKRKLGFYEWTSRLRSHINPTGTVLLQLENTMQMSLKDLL
Pyruvate kinase PKM (Homo sapiens), sequence (P14618 whole entry, looked up): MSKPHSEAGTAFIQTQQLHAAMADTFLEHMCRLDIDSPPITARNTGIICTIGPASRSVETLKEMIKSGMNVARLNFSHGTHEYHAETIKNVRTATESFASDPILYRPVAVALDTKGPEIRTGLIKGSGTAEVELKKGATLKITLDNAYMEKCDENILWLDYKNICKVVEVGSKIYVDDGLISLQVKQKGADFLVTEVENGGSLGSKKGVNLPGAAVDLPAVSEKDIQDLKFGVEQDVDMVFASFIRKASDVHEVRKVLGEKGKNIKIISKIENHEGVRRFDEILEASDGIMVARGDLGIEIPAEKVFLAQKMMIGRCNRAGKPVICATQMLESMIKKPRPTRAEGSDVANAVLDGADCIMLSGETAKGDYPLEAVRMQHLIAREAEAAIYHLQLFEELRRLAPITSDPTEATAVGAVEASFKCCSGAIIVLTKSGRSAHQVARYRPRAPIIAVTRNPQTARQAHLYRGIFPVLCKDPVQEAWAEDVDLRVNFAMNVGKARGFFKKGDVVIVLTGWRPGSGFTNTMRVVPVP
Cytochrome P450 2D6 (Homo sapiens), sequence (P10635 whole entry, looked up): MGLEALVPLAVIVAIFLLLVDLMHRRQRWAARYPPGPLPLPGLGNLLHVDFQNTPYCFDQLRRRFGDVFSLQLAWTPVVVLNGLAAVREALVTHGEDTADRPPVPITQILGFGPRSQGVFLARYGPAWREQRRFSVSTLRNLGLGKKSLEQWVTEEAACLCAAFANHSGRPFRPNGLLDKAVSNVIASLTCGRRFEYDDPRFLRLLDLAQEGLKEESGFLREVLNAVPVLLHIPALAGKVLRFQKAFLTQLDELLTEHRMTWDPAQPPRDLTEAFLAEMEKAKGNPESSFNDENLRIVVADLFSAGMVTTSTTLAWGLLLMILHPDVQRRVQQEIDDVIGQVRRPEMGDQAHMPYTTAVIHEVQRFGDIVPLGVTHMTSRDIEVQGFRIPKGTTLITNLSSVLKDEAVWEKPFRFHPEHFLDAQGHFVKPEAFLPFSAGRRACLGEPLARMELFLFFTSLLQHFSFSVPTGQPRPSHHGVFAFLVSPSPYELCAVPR
DNA dC->dU-editing enzyme APOBEC-3G (Homo sapiens), sequence (Q9HC16 whole entry, looked up): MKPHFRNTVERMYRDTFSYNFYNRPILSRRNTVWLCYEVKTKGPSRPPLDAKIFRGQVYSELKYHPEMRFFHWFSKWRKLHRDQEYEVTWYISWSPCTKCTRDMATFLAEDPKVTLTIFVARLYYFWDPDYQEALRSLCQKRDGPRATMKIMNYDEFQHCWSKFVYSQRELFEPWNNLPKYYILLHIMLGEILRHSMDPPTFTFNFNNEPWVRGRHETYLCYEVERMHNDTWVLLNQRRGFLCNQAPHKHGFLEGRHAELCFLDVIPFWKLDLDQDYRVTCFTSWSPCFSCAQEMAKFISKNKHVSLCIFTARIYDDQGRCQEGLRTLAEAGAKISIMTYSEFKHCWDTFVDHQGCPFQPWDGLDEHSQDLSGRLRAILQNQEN
Guanine nucleotide-binding protein G(i) subunit alpha-1 (Homo sapiens), sequence (P63096 whole entry, looked up): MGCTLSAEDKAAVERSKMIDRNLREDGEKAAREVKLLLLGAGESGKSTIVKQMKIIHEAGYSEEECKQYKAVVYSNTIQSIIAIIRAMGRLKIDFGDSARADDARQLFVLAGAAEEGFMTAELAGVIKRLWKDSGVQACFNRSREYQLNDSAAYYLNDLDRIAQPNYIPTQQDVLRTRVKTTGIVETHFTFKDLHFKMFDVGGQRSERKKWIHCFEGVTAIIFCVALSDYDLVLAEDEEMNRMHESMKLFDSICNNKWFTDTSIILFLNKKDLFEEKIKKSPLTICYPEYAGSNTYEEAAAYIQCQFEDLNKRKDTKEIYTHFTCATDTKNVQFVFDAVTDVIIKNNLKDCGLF

CC(C)c1cccc(O)c(=O)c1
inactive: outcome [1] | outcome [2] | Potency [3] | Potency [4] | Potency [5] | outcome [6] | outcome [7]

CN1CCN2c3ccccc3Cc3ccccc3[C@@H]2C1
inactive: activity, negative = inhibition ([8]; at 17.2 µM (top of the series)) 2.47% | activity, negative = inhibition ([8]; at 38 µM (top of the series)) -1.53% | Potency [9] > 46 µM and > 20.6 µM | Potency [10] > 46 µM and > 20.6 µM | Potency [11] | Potency [12] | outcome [13] | Potency [14] | Potency [15] | outcome [16] | outcome [17] | outcome [18] | activity change, negative = inhibition ([19]; at 25.7 µM (top of the series)) -3.71% | Potency [3] | Potency [20] | Potency [4]
-3.28%: max response ([19]; measured here: cell count channel max response)
-8.62%: max response ([19]; measured here: lipid channel max response)

CN1c2cc3c(cc2N=C(c2ccc(C(=O)O)cc2)c2ccccc21)C(C)(C)CCC3(C)C
inactive: Potency [14] | Potency [4] | Potency [21]

O=C1c2ccccc2CCC1CNCCc1ccc(O)cc1 (stereo unspecified)
inactive: Potency [4] | Potency [21]
active: Potency [22] 28.2 µM
